We go through ten molecules from PubChem BioAssay (NCATS).

Records with an inconclusive call do not appear. Values without a mark were called inactive. The source made the active and inactive calls. The call rests on the fitted dose curve; in most records, active means well fitted curve in the direction sought with a large enough effect; inconclusive means small, poorly fitted or top-dose-only effect, or another doubt; inactive means no such curve, though single readings can be large; an effect the other way counts as inactive or inconclusive.

Assay [1] relates to TAB165. The assay can be described thus: qHTS profiling for inhibitors of Plasmodium falciparum proliferation (AID 504749). Further: nearly all actives have a fitted effect of over 60% in size. The note with it: P. falciparum in erythrocytes, SYBR Green DNA, 72 h; series mostly up to 28.7 µM. Summed up: (§1)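 P. falciparum-infected erythrocytes (0.3% parasitemia, 2.5% hematocrit) incubated with compound 72 h at 37 C, 5% CO2. Parasite DNA detected by SYBR Green after lysis, overnight at room temperature; normalised to 0.29 uM artemisinin and DMSO.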
In general terms: qHTS replaces the single test concentration by a dilution series.

In assay [2] the test system is W2. The description is as above. The conditions noted are these: P. falciparum in erythrocytes, SYBR Green DNA, 72 h; series mostly up to 28.7 µM. Summed up:
as §1

Assay [3] has as its system HaCat. The assay is described as follows: Cytotoxic Profiling of Annotated Libraries Using Quantitative High-Throughput Screening (AID 1296008). Further: nearly all actives have a fitted effect of over 60% in size. On max response: on the % scale 0 is the no-effect control and ±100 the full control effect. The note with it: Five cell lines viability, CellTiter-Glo ATP luminescence, 48-72 h; max response: active compounds read low. Summed up:
(§2)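 Cells exposed to compounds for 48 or 72 hr at 37 degrees Celsius. Viability read as ATP-coupled luminescence with CellTiter-Glo after 10 min at room temperature.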
(In general: Cellular ATP, detected with luciferase, serves as a proxy for viable cell number.)

In assay [4] the test system is KB-3-1. The assay is described as above. The note with it: Five cell lines viability, CellTiter-Glo ATP luminescence, 48-72 h; max response: active compounds read low. Summed up: as §2
The test system of assay [5] is NIH3T3. Described as above. The conditions noted are these: Five cell lines viability, CellTiter-Glo ATP luminescence, 48-72 h; max response: active compounds read low. An outline of the steps:
as §2

Assay [6] relates to MCC-26. The assay can be described thus: qHTS assay to identify novel small-molecules to repurpose for Merkel cell carcinoma treatment (AID 1296009). Further: nearly all actives have a fitted effect of over 60% in size. The note with it: MCC and control cell lines, CellTiter-Glo viability, 72 h; series mostly up to 46 µM. An outline of the steps:
(§3)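 Cells were treated for 72 hr at 37 degree celsius with compounds in 8- or 11-point dose response. Viability was read by CellTiter-Glo luminescence, normalized to no-cell (cytotoxicity) and DMSO controls.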

For assay [7], the system named is MKL-1. The assay is described as above. The note with it: MCC and control cell lines, CellTiter-Glo viability, 72 h; series mostly up to 46 µM. An outline of the steps: as §3
The subject of assay [8] is MKL-2. The assay is described as above. The note with it: MCC and control cell lines, CellTiter-Glo viability, 72 h; series mostly up to 46 µM. An outline of the steps:
as §3

Assay [9] relates to UISO. The description is as above. The note with it: MCC and control cell lines, CellTiter-Glo viability, 72 h; series mostly up to 46 µM. Summed up: as §3
For assay [10], the system named is WaGa. The description is as above. The conditions noted are these: MCC and control cell lines, CellTiter-Glo viability, 72 h; series mostly up to 46 µM. Summed up:
as §3

Assay [11] has as its system C33A. The assay is described as follows: Primary qHTS to identify gynecologic anti-cancer compounds using libraries of approved drugs and bioactive compounds (AID 1345084). Further: nearly all actives have a fitted effect of over 55% in size. The conditions noted are these: Gynecologic cancer cell panel viability, ATPlite luminescence, 48 h; series mostly up to 57.5 µM. An outline of the steps: (§4)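 Cells, 1,000 per well, were allowed to settle for 16 h at 37 C before compound addition. Five concentrations were tested for 48 h, and viability was read by ATPlite luminescence after 15 min at room temperature.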

Assay [12] concerns CAOV3. The description is as above. The note with it: Gynecologic cancer cell panel viability, ATPlite luminescence, 48 h; series mostly up to 57.5 µM. An outline of the steps: as §4
Assay [13] deals with TAB113. The assay can be described thus: qHTS profiling for inhibitors of Plasmodium falciparum proliferation (AID 504749). Further: nearly all actives have a fitted effect of over 60% in size. The note with it: P. falciparum in erythrocytes, SYBR Green DNA, 72 h; series mostly up to 28.7 µM. Summed up: as §1
The subject of assay [14] is CRL-7250. The assay is described as follows: Cytotoxic Profiling of Annotated Libraries Using Quantitative High-Throughput Screening (AID 1296008). Further: nearly all actives have a fitted effect of over 60% in size. On max response: on the % scale 0 is the no-effect control and ±100 the full control effect. The note with it: Five cell lines viability, CellTiter-Glo ATP luminescence, 48-72 h; max response: active compounds read low. An outline of the steps:
as §2

Assay [15] concerns MCC-13. The assay is described as follows: qHTS assay to identify novel small-molecules to repurpose for Merkel cell carcinoma treatment (AID 1296009). Further: nearly all actives have a fitted effect of over 60% in size. The note with it: MCC and control cell lines, CellTiter-Glo viability, 72 h; series mostly up to 46 µM. An outline of the steps: as §3
In assay [16] the test system is CASKI. The assay can be described thus: Primary qHTS to identify gynecologic anti-cancer compounds using libraries of approved drugs and bioactive compounds (AID 1345084). Further: nearly all actives have a fitted effect of over 55% in size. The note with it: Gynecologic cancer cell panel viability, ATPlite luminescence, 48 h; series mostly up to 57.5 µM. An outline of the steps:
as §4
Potency means the concentration at half of the fitted maximal effect.

On to `O=C(N/N=C/c1ccccc1O)c1ccncc1`, for which the Potency was 5.62 µM (active) in assay [1]; 6.01 µM (active) in assay [2]; 16.8 µM (active) in [5]; 9.44 µM (active) in assay [6]; 1.06 µM (active) in [7]; 0.75 µM (active) in [8]. The figures for the Potency in assay [9] and in [10] were 0.75 µM (active) and 2.66 µM (active), respectively. Moreover, the results for the max response in assay [3] and in [4] were -6.14% and 8.17%, respectively. Moreover, the Potency result in assay [11] and in assay [12] was “inactive” throughout.
Consider `CCOc1ccc2nc3cc(N)ccc3c(N)c2c1`, for which the Potency is 4.47 µM (active) in assay [13]; 10 µM (active) in assay [1]; 3.38 µM (active) in assay [2]; 11.9 µM (active) in [14]; 5.96 µM (active) in [7]; 2.99 µM (active) in assay [8]. The Potency in assay [9] was 8.41 µM (active); in assay [10], 2.11 µM (active); in [12], 12.6 µM (active). Besides, the max response in assay [3] was -2.56%; in [4], -2.82%. Moreover, in assay [6], the Potency entry is “inactive”.
Regarding `Cc1cccc(C)c1NC(=O)CN1CCN(CCCC(c2ccc(F)cc2)c2ccc(F)cc2)CC1`, the Potency entry in assay [13], in assay [15], in assay [6], in assay [7], in assay [9] and in [10] was “inactive” in each case. Further, the Potency entry in assay [16] was “inactive”. Further, the Potency in [2] is 4.55 µM (active). Also, the max response in assay [4] was -1.23%.
For `O=C(Nc1ccc(Cl)c(Cl)c1)C1CC1`, the Potency entry in [13], in assay [1], in assay [2], in assay [15], in assay [7] and in [8] was “inactive” each time. In addition, the Potency result in [9], in [10], in assay [11], in [12] and in [16] was “inactive” each time. Also, the values for the max response in assay [4] and in assay [5] were -14.1% and -1.64%, respectively.
Regarding `Nc1ccc(C(=O)Nc2ccccc2N)cc1`, the Potency entry in assay [13], in [1], in assay [11], in assay [12] and in assay [16] was “inactive” in each case. Besides, the max response in assay [4] was -27.7%. The values for the Potency in [7], in assay [8] and in assay [10] were 18.8 µM (active), 5.96 µM (active) and 2.66 µM (active), respectively.
`CC[C@H](C)C(=O)O[C@H]1CCC=C2C=C[C@H](C)[C@H](CC[C@@H]3C[C@@H](O)CC(=O)O3)[C@H]21`: the max response in assay [4] was 3.96%.
Consider `COc1ccc(/C=C/C(=O)c2ccc(OC)cc2OC)cc1`, for which the Potency in [13] is 8.91 µM (active); in assay [1] it was 4.47 µM (active); in [2] it was 4.26 µM (active); in assay [8] it was 5.31 µM (active). Also, the max response in assay [3] was -62.6%; in assay [5], -18.9%.
Regarding `CCCCOc1cc(C(=O)NCCN(CC)CC)c2ccccc2n1`, the Potency result in assay [13], in assay [1], in assay [15], in assay [7], in assay [11] and in assay [16] was “inactive” each time. For the same molecule, the max response is 2.41% in [3] and 0.155% in assay [4].
For the molecule `NC(CO)(CO)CO`, the Potency entry in assay [13], in [1], in assay [2], in [15], in assay [7] and in assay [8] was “inactive” throughout. Further, the Potency entry in assay [9], in [10], in [11] and in [16] was “inactive” in each case. In addition, the max response is 3.6% in assay [4] and -20% in assay [5].
Consider `CC1=C(C(=O)OC(C)C)C(c2cccc([N+](=O)[O-])c2)C(C(=O)OC2CN(C(c3ccccc3)c3ccccc3)C2)=C(N)N1` (stereo not given), for which the Potency is 7.08 µM (active) in [13]; 5.01 µM (active) in assay [1]; 5.36 µM (active) in assay [2]; 18.4 µM (active) in assay [4]; 21.1 µM (active) in [7]; 16.8 µM (active) in [8]. Besides, the Potency result in assay [11] and in assay [16] was “inactive” each time.
